Laboratory results as given in PubChem BioAssay (NCATS).
Inconclusive results are not listed. Calls of active or inactive are those of the source. The call rests on the fitted dose curve; in most records, active means well fitted curve in the direction sought with a large enough effect; inconclusive means small, poorly fitted or top-dose-only effect, or another doubt; inactive means no such curve, though single readings can be large; an effect the other way counts as inactive or inconclusive.

Legend:
[1] = molecular target: Arylsulfatase A (Homo sapiens) (UniProt P15289); test: qHTS screen for enhancers of Arylsulfatase A (ASA1): LOPAC Validation Assay (AID 720538)
Chain of Arylsulfatase A (Homo sapiens) (P15289 whole entry, looked up): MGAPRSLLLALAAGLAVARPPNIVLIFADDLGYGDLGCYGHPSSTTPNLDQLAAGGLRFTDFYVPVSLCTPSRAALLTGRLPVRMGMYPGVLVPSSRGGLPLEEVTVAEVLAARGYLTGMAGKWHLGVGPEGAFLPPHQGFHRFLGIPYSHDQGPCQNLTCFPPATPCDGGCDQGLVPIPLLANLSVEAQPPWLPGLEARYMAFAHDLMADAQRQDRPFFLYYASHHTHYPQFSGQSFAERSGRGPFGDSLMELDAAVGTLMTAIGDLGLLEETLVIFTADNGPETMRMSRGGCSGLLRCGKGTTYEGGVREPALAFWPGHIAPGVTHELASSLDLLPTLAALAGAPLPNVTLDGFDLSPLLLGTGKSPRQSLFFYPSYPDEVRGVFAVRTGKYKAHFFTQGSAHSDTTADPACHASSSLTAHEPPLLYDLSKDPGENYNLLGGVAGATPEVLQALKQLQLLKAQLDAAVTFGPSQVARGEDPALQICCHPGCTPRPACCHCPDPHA
Summary of the method: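 SV40-transformed skin fibroblasts from an MLD patient (ASA-I179S) were treated with compounds for 48h at 37 degree C, then lysed with 0.5mM pNCS final substrate for 14h at room temperature; NaOH stop, fluorescence read (Ex=525 nm; Em=598 nm).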

[2] = qHTS for compounds that reverse cellular toxicity of Amyloid beta (A-beta) peptide in yeast: LOPAC Validation Assay (AID 720559)
Summary of the method: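 Yeast cells expressing toxic A-beta were combined with pinned compounds in growth medium and incubated 48 hr at 30 C. Growth was read as absorbance at 600 nm and normalized to DMSO and to an equimolar FeCl3/clioquinol positive control.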

[3] = qHTS for Activators of Parkin Expression: LOPAC Validation Assay (FLuc Reporter) (AID 720573)
Summary of the method: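 Neuronal cell line stably carrying FLuc/NLuc coincidence reporter under Parkin promoter; cells plated 24 h, then compounds added in 7-point dose response for 24 h at 37 C. FLuc luminescence read; normalized to DMSO and positive control (100%).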

[4] = qHTS for Activators of Parkin Expression: LOPAC Validation Assay (NLuc Reporter) (AID 720572)
Summary of the method: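 NLuc signal, read 10 min after reagent and following a prior FLuc read, is normalized to DMSO (0) and positive controls (100%). Cells: neuronal Parkin-promoter coincidence reporter line; compounds tested 7-point, 24 h, 37 C, 5% CO2.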

Measured: Potency

COc1ccc2c(c1OC)C(=O)O[C@@H]2[C@H]1c2c(cc3c(c2OC)OCO3)CCN1C
inactive: [1] | [2] | [3]

Cc1scc2c1N(C(=O)CN1CCN(C)CC1)c1ccccc1NC2=O
inactive: all assays above

c1ccc2c(c1)CCCC2C1=NCCN1 (configuration not stated)
inactive: all assays above

Cc1nc2sccn2c(=O)c1CCN1CCC(=C(c2ccc(F)cc2)c2ccc(F)cc2)CC1
inactive: all assays above

CCCN(CCC)CCc1cccc2c1CC(=O)N2
inactive: all assays above

CO[C@@]1(NC(=O)CSCC#N)C(=O)N2C(C(=O)O)=C(CSc3nnnn3C)CS[C@@H]21
inactive: all assays above

c1cc(CN2CCCCC2)cc(OCCCNc2nc3ccccc3s2)c1
inactive: [2] | [4] | [3]

NC/C=C/C(=O)O
inactive: [2] | [4] | [3]

CN(C)CCCN1c2ccccc2Sc2ccc(C(F)(F)F)cc21
inactive: [2] | [4] | [3]

NC1=NCC2c3ccccc3Cc3ccccc3N12 (configuration not stated)
inactive: [2] | [4] | [3]

C[C@]12CC[C@@H]3c4ccc(O)cc4C[C@@H](CCCCCCCCCS(=O)CCCC(F)(F)C(F)(F)F)[C@H]3[C@@H]1CC[C@@H]2O (some centres not stated)
inactive: [2] | [4] | [3]

NC(=O)c1ncn([C@@H]2O[C@H](CO)[C@@H](O)[C@H]2O)c1O
inactive: [2] | [4] | [3]

CN(C)[C@@H]1C(=O)C(C(N)=O)=C(O)[C@@]2(O)C(=O)C3=C(O)c4c(O)ccc(Cl)c4[C@@H](O)[C@H]3C[C@@H]12
inactive: [2] | [4] | [3]

CCc1c(C)[nH]c2c1C(=O)C(CN1CCOCC1)CC2 (configuration not stated)
inactive: [2] | [4] | [3]

CCn1cc(C(=O)O)c(=O)c2cc3c(cc21)OCO3
inactive: [2] | [4] | [3]

CN(C)C(=O)Oc1cccc([N+](C)(C)C)c1
inactive: [2] | [4] | [3]

C=CCc1ccccc1OCC(O)CNC(C)C (configuration not stated)
inactive: [2] | [4] | [3]

CCCNC(C)C(=O)Nc1ccccc1C (configuration not stated)
inactive: [2] | [4] | [3]

CCCCNc1c(C(=O)OCC)c(C)nc2c1cnn2CC
inactive: [2] | [4] | [3]

O=C(O)CN(CCN(CC(=O)O)CC(=O)O)CCN(CC(=O)O)CC(=O)O
inactive: [2] | [4] | [3]

O=C1CC2(CCCC2)CC(=O)N1CCCCN1CCN(c2ncccn2)CC1
inactive: [2] | [4] | [3]

NCCCNCCSP(=O)(O)O
inactive: [2] | [4] | [3]

CC(C)COCC(CN(Cc1ccccc1)c1ccccc1)N1CCCC1 (configuration not stated)
inactive: [2] | [4] | [3]

CC(=O)OCC1=C(C(=O)O)N2C(=O)[C@@H](NC(=O)Cc3cccs3)[C@H]2SC1
inactive: [2] | [4] | [3]

C[C@H](CS)C(=O)N1CCC[C@H]1C(=O)O
inactive: [2] | [4] | [3]

O=C(O)CN(CCOCCOCCN(CC(=O)O)CC(=O)O)CC(=O)O
inactive: [2] | [4] | [3]

O=C(CCNNC(=O)c1ccncc1)NCc1ccccc1
inactive: [2] | [4] | [3]

Brc1c(NC2=NCCN2)ccc2nccnc12
inactive: [2] | [4] | [3]

COc1cc2c(cc1OC)-c1cc(=Nc3c(C)cc(C)cc3C)n(C)c(=O)n1CC2
inactive: [2] | [4] | [3]

CCN(CC)CCNC(=O)c1ccc(NC(C)=O)cc1
inactive: [2] | [4] | [3]

CNC1(C)C2CCC(C2)C1(C)C (configuration not stated)
inactive: [2] | [4] | [3]

CCN1CCC[C@H]1CNC(=O)c1c(O)c(Cl)cc(Cl)c1OC
inactive: [2] | [4] | [3]

COCC(=O)O[C@]1(CCN(C)CCCc2nc3ccccc3[nH]2)CCc2cc(F)ccc2[C@@H]1C(C)C
inactive: [2] | [4] | [3]

O=C1NCN(c2ccccc2)C12CCN(CCCC(c1ccc(F)cc1)c1ccc(F)cc1)CC2
inactive: [2] | [4] | [3]

C[C@@H](O)[C@H]1C(=O)N2C(C(=O)O)=C(SCCN=CN)C[C@H]12
inactive: [2] | [4] | [3]

C#CCN(C)CCCOc1ccc(Cl)cc1Cl
inactive: [2] | [4]

CCOC(=O)c1cnc2c(cnn2CC)c1NN=C(C)C
inactive: [2] | [4] | [3]

CC(=O)[C@@]1(O)CC[C@H]2[C@@H]3CCC4=CC(=O)CC[C@]4(C)[C@H]3CC[C@@]21C
inactive: [2] | [4] | [3]

OCCN1CCN(CC/C=C2/c3ccccc3Sc3ccc(C(F)(F)F)cc32)CC1
inactive: [2] | [4] | [3]

C[C@]12CCC(=O)C=C1CC[C@@H]1[C@@H]2CC[C@@]2(C)[C@H]1CC[C@]2(O)C(=O)CO
inactive: [2] | [4] | [3]

COC(=O)C1=C(C)NC(C)=C(C(=O)OC(C)(C)CN(C)CCC(c2ccccc2)c2ccccc2)C1c1cccc([N+](=O)[O-])c1 (configuration not stated)
inactive: [2] | [4] | [3]
